Reference: PubChem BioAssay (NCI)
The panel holds about 79,000 compounds, 15% with a hit somewhere; the sample as a whole holds those more often. Values without a mark were called inactive. Active and inactive are the calls of the source. Rule as the data show it: active = growth inhibition above about 70%; inactive = the rest.

Tests used:
[1] = NCI Yeast Anticancer Drug Screen. Data for the rad50 strain (AID 155);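 also: 0% = growth of vehicle-only cultures of the same strain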; conditions: S. cerevisiae rad50 strain growth inhibition, hits give high values
Procedure, shortened: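 Yeast carrying a defined DNA repair defect were exposed to test compounds, and growth was compared with vehicle-treated controls to give percent inhibition.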

[2] = NCI Yeast Anticancer Drug Screen. Data for the mec2-1 strain (AID 157); conditions: S. cerevisiae mec2-1 strain, hits give high values
Procedure, shortened: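 Each compound was tested on mec2-1 yeast, a strain altered in DNA damage repair or cell cycle control. Growth inhibition is reported relative to vehicle.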

[3] = NCI Yeast Anticancer Drug Screen. Data for the sgs1 mgt1 strain (AID 161);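 also: 0% = growth of cultures given vehicle only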; conditions: S. cerevisiae sgs1 mgt1 strain, hits give high values
Procedure, shortened: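 Read-out: growth inhibition vs vehicle controls. Cells: mutant yeast strain deficient in DNA damage repair.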

[4] = NCI Yeast Anticancer Drug Screen. Data for the cln2 rad14 strain (AID 165);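 also: 0% = growth equal to vehicle treated cultures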; conditions: S. cerevisiae cln2 rad14 strain, hits give high values
Procedure, shortened: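 Test compounds were added to cln2 rad14 yeast cultures; inhibition of growth was then determined by comparison with vehicle treatment.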

[5] = NCI Yeast Anticancer Drug Screen. Data for the bub3 strain (AID 167); conditions: S. cerevisiae bub3 mutant strain, hits give high values
Procedure, shortened: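 Compounds were applied to a genetically altered yeast strain carrying a cell-cycle control defect. Growth inhibition was scored against vehicle-treated controls.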

[6] = NCI Yeast Anticancer Drug Screen. Data for the mlh1 rad18 strain (AID 175); conditions: S. cerevisiae mlh1 rad18 strain growth inhibition, hits give high values
Procedure, shortened: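 Inhibition values reflect reduced growth of mutant yeast versus vehicle-treated controls following compound exposure; the mutations affect DNA damage repair.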

[7] = at 5.0 µM (retest, dose inferred, filed as 0.5)
[8] = at 50.0 µM (retest, dose inferred, filed as 5.0)

| Structure (SMILES) | growth inhibition [1, 7] | growth inhibition [1, 8] | growth inhibition ([1]; at 50.0 µM) | growth inhibition [2, 7] | growth inhibition [2, 8] | growth inhibition ([2]; at 50.0 µM) | growth inhibition [3, 7] | growth inhibition [3, 8] | growth inhibition ([3]; at 50.0 µM) | growth inhibition [4, 7] | growth inhibition [4, 8] | growth inhibition ([4]; at 50.0 µM) | growth inhibition [5, 7] | growth inhibition [5, 8] | growth inhibition ([5]; at 50.0 µM) | growth inhibition [6, 7] | growth inhibition [6, 8] | growth inhibition ([6]; at 50.0 µM) |
| --- | --- | --- | --- | --- | --- | --- | --- | --- | --- | --- | --- | --- | --- | --- | --- | --- | --- | --- |
| COc1ccc(C2COc3cc(OC(C)=O)c(OC(C)=O)cc3C2)cc1 (configuration not stated) | -1% | 93% (active) | 96.1% (active) | 2% | 95% (active) | 95.9% (active) | 1% | 93% (active) | 95% (active) | 4% | 93% (active) | 94.9% (active) | 24% | 96% (active) | 97.1% (active) | -3% | 94% (active) | 96.6% (active) |
| CC(=O)OC1=Cc2ccccc2C(c2ccccc2)c2ccccc21 (configuration not stated) | -10% | 29% | 14.3% | -3% | 31% | 9.55% | 2% | 18% | 16.5% | 20% | 37% | 10.7% | 8% | 20% | 14.3% | 11% | 53% | 18.3% |
| CCCCCN1C(=O)CC(C(=O)OCC)=C1C | 3% | -14% | -12% | -3% | -8% | -17.2% | -4% | -14% | -23.9% | -9% | 1% | 76.5% (active) | -3% | 3% | 30.3% | 1% | -10% | 9.1% |
| COc1ccc(/C=C2\CN(C)C/C(=C\c3ccc(OC)c(OC)c3OC)C2=O)c(OC)c1OC | 27% | 96% (active) | 85.4% (active) | 1% | 97% (active) | 93.5% (active) | 7% | 98% (active) | 92% (active) | 7% | 86% (active) | 91.2% (active) | 14% | 96% (active) | 95.8% (active) | -4% | 97% (active) | 91.3% (active) |
